Screens from PubChem.
Only some compounds are listed: those with a hit (about 3.5% of all), similar ones and a draw of the others.
ATG4B inhibitor – ATG4B (human) cysteine protease inhibition; Q9Y4P1; ATG4B cleavage of LC3-PLA2, NBD-HPC fluorescence, 1 h; inhibition, % at 8.33 µM; 340,000 tested, 0.51% active; AID 504462; in the data active means inhibition above about 40%
Target sequence (Q9Y4P1 whole entry, looked up): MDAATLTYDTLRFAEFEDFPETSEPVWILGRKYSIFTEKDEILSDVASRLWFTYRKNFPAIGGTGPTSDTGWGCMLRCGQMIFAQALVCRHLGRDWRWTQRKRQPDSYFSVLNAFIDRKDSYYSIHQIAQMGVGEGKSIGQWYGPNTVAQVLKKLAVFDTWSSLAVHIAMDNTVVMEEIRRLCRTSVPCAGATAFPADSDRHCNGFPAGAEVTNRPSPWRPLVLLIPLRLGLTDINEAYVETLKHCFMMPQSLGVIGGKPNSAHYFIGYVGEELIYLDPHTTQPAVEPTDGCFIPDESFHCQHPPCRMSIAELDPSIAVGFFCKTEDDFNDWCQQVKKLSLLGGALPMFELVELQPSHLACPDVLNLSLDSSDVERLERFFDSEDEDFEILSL
M1 PAM – human CHRM1 positive allosteric modulation; activation, % at 3 µM; CHO-K1 hM1, Fluo-8 calcium fluorescence, ACh EC20; 0% = ACh EC20, 100% = maximal ACh; P11229; 360,000 tested, 0.088% active; in the data active means activation above about 19%, passing the limit was not always enough
M1 ag – human M1 muscarinic receptor agonism. 360,000 tested, 0.33% active. AID 588814. activation, % at 3 µM. P11229. CHO-K1 hM1, Fluo-8 calcium fluorescence, agonist mode; 0% DMSO, 100% acetylcholine EC100;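 active means activation above the run's mean compound activation plus 3 SD, cut at about 16% in these data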;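 further: peak over basal fluorescence ratio within a 140 s kinetic read after compound addition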
M1 antag – blocks human M1 muscarinic receptor; P11229; CHO-K1 hM1, Fluo-8 calcium fluorescence, ACh EC80 antagonist; inhibition, % at 3 µM; 360,000 tested, 1.3% active; AID 588852;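 active means percent inhibition above its own plate's cutoff, namely the mean of that plate's compound wells plus 3 SD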;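 further: peak over basal fluorescence ratio during 140 s after agonist addition; 0% = ACh EC80 plus DMSO and 100% = DMSO alone without agonist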
SKN-1 block – blocks SKN-1 activity in C. elegans | C. elegans VP596 Pgst-4::GFP/RFP ratio, acrylamide-induced, 24 h | inhibition, % at 21.8 µM | 360,000 tested, 0.49% active;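 active means interference check ratio from 0.5 to 1.5 plus GFP to RFP signal ratio inhibition reaching or exceeding a fixed threshold, cut at about 30% in these data, passing the limit was not always enough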
Myeloid diff 2 – compounds promoting myeloid differentiation; ER-HoxA9 myeloid progenitors, lysozyme-GFP differentiation, flow cytometry; calls only at 10 µM; 360,000 tested, 1% active;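 active means normalized GFP-positive differentiation at or above the plate's own cutoff, the solvent-only control mean plus 3 SD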;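 further: cells exposed to compound for four days before flow analysis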
PLA2 counter – counter-screen for ATG4B inhibitors: human phospholipase A2; inhibition, % at 8.33 µM; AID 588402; shares compounds with ATG4B inhibitor; purified PLA2, NBD-C6-HPC fluorescence, 45 min; 1,600 tested, 66% active; in the data active means inhibition above about 50%
* = called active by the depositor; i = inactive; ? = inconclusive; · = no result shown; + = active, no number.

SMILES | ATG4B inhibitor | M1 PAM | M1 ag | M1 antag | SKN-1 block | Myeloid diff 2 | PLA2 counter
O=C(Nc1ccccc1Cl)C1CCCN1C(=O)OCc1ccccc1 (centres undefined) | 1 | -1 | -6 | -1 | -3 | ? | ·
CCOC(=O)c1oc2ccc(Br)cc2c1CSc1nnc(C)s1 | 64* | 8 | -3 | -9 | -6 | i | 67*
O=C(NCCCn1ccnc1)c1ccc(-c2ccccc2)cc1 | -4 | 18 | -5 | -25 | -7 | i | ·
O=C(Nc1cccc(C(F)(F)F)c1)c1ccc2nc(-c3ccco3)c(-c3ccco3)nc2c1 | 47* | 11 | -1 | -37 | -17 | i | 9
O=C(c1cc(-c2ccco2)on1)N1CCc2ccccc2C1 | 46* | 28* | 3 | -22 | 12 | i | 58*
COCCCNC(=O)c1ccc2sc(C3=C[C@@H](O)[C@@H](O)[C@@H](CO)O3)nc2c1 | · | -1 | -2 | 1 | 9 | i | ·
COc1cc(C(N)=O)cc(Br)c1OCc1ccccc1 | 70* | 2 | -8 | -12 | 9 | i | 71*
CCOC(=O)N1CCC(NC(=O)c2ccc3c(c2)ncn3C2CCCC2)CC1 | 2 | 2 | -8 | -11 | 1 | i | ·
CC(C)NC(=O)NC(=O)CSc1nnc(COc2ccccc2F)n1C(C)C1CC2CCC1C2 (centres undefined) | 42* | 4 | 0 | -10 | 3 | i | 44
CCOC(=O)N1CCN(c2ncnc3c2[nH]c2ccc(F)cc23)CC1 | -11 | -15 | 3 | 28* | 9 | i | ·
CCOc1ccc(S(=O)(=O)N2CCCC(C(=O)NCc3ccncc3)C2)cc1C (centres undefined) | -5 | -4 | -6 | -4 | 5 | i | ·
Cc1nc2c(-c3ccccc3)c(C)nn2c(C)c1CCC(=O)NCc1ccco1 | -4 | 6 | -1 | -9 | 13 | i | ·
Cc1cc(NC(=O)CSc2nc3cc(Cl)ccc3o2)no1 | -1 | 4 | -2 | -6 | 2 | i | ·
CC(C)c1ccc2c(c1)C(c1ccc(N3CCOCC3)cc1)=NNC(c1cccs1)=N2 | 70* | 13 | -2 | -8 | 24 | i | 72*
O=C(NCc1ccc2c(c1)OCO2)C1CCCN(S(=O)(=O)c2cccc3cccnc23)C1 (centres undefined) | -4 | 1 | -3 | -3 | 6 | + | ·
NC(=O)Cc1ccc(C(=O)c2ccc(Cl)cc2)s1 | 57* | 7 | -3 | -6 | 8 | i | 51*
CC(C)=C1C(=O)NN(c2ccc(F)c(Cl)c2)C1=O | 17 | -1 | -3 | 4 | 12 | i | ·
CN(Cc1ccccc1)C(=O)c1cccc(NC(=O)Cc2cccc([N+](=O)[O-])c2)c1 | 35 | -26 | -12 | 33* | 12 | i | ·
O=C(NCCN1CCOCC1)c1ccc(N2CCCC2)c([N+](=O)[O-])c1 | -4 | 3 | -5 | 6 | -9 | i | ·
COC(=O)c1ccc(NC(=O)Nc2ccc(F)cc2)cc1 | -13 | -3 | 1 | 13 | 0 | i | ·
COc1cccc(C(=O)C2CCCN(Cc3cccc(OCCO)c3)C2)c1 (centres undefined) | 19 | -4 | -11 | 2 | -12 | i | ·
Cc1cc(NC(=O)CSc2nc(N)c(NC(=O)c3ccco3)c(=O)[nH]2)no1 | -8 | 1 | 0 | 4 | 13 | i | ·
CCN1CCN(c2nc3c(C)cccn3c(=O)c2/C=C(\C#N)S(=O)(=O)c2ccccc2)CC1 | 50* | -12 | 0 | 13 | 0 | i | 52*
Cc1ccc(C)c(NC(=S)N2C3CCCC2CC(NC(=O)C2CC2)C3)c1 (centres undefined) | -5 | -18 | -12 | 38* | 12 | i | ·
Cc1ccsc1C(=O)NCCC(c1ccccc1)c1ccccc1 | 41* | 1 | -8 | -4 | 7 | i | 49
COc1ccc(NC(=O)CN(C)CC(=O)NCCc2ccc(F)cc2)cc1 | -5 | 1 | -1 | -4 | 9 | i | ·
